# The sample as a whole holds a higher share of hits than the screen did.
# TTR transcr act: TTR transcription activators in neuroblastoma reporter cells, primary screen, cell-based, luminescence, SH-SY5Y, TTR promoter Gaussia luciferase. 92,000 tested, 1.3% active. 100% = recombinant luciferase protein wells. activation, % at 16.7 µM;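 active = activation above the mean of all tested compounds plus 3 SD, cut at about 9.5% in these data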;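 note: cells exposed to compounds for one day before reading; 0% = median of all test compound wells on the plate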
# HuH7 TTR inh: TTR promoter reporter inhibitors in hepatoma cells, counter-screen for TTR transcription activator project, cell-based, luminescence, HuH7 hepatoma. HuH7 TTR promoter-Gaussia luciferase reporter. shares compounds with TTR transcr act. inhibition, % at 16.7 µM. 1,100 tested, 4% active;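 active = average inhibition above the solvent-only control wells' mean plus 3 SD, cut at about 15% in these data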;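 note: 0% = cells with DMSO only and 100% = cells with inhibitor control FD; inhibitors lower well luminescence so higher value means more inhibition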
# TTR act confirm: TTR transcription activators, retest, confirmation, cell-based, luminescence, SH-SY5Y, triplicate | shares compounds with TTR transcr act | activation, % at 16.7 µM | AID 1117280, 2014 | 1,100 tested, under 10 active | SHSY5Y TTR promoter Gaussia luciferase; 100% = purified Lucia enzyme wells, no cells;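 active = mean activation above a set limit taken from the earlier primary screen, cut at about 11% in these data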;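 note: 0% = DMSO-treated cells and 100% = recombinant Lucia luciferase without cells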
# Active calls of the source: *.
SMILES,TTR transcr act,others
COc1ccc([N+](=O)[O-])c(OC)c1C(=O)NC(=O)Nc1nc(C)nc(C)n1,-1.2,
COc1ccc(-n2c(C)cc(C(=O)COC(=O)Cn3cnc4ccccc43)c2C)cc1,-3.3,
O=C(COC(=O)CCSc1ccccc1)Nc1ccc(F)cc1Cl,-0.4,
CC(C)CC(c1nnnn1C1CCCCC1)N1CCN(c2ncccn2)CC1 (configuration not stated),-1.4,
COc1ccccc1/C=C/CN1CCSCC1,-0.9,
Cc1ccc(F)c(CNC(=O)C2(C)CCCN2C(=O)C(C)C)c1F (configuration not stated),0.0,
CN(Cc1ccccc1)C(=O)c1[nH]cnc1C(=O)NCC(=O)OC(C)(C)C,10.6*,HuH7 TTR inh=-15.7;TTR act confirm=22.1*
O=C(Cc1cc(=O)[nH][nH]1)N/N=C/c1c(Cl)cccc1Cl,-1.1,
O=C(CSc1ncccc1C(=O)O)c1ccc2ccccc2c1,11.5*,HuH7 TTR inh=-16.9;TTR act confirm=0.8
Cc1ccc(CN(C)C(=O)c2cccc(S(=O)(=O)N3CCN(Cc4ccccc4)CC3)c2)o1,-1.3,
C/C(=N\NC(=O)c1ccc(N(C)C)cc1)c1cccnc1,-0.3,
CCOC(CCNC(=O)c1cn(-c2cccc(C)n2)cn1)OCC,0.6,
CCOC(=O)c1c(C=O)c(C)n(Cc2ccc(Cl)cc2)c1C,-3.2,
Cc1ccn2cc(-c3ccc(Br)cc3)nc2c1,-2.7,
Cn1ccc2cc(S(=O)(=O)N3CCN(S(=O)(=O)c4c(F)cccc4F)CC3)ccc21,1.3,
COc1ccc(N2CCN(C(=O)c3ccc4c(c3)OCO4)CC2)cc1,20.9*,HuH7 TTR inh=-12.6;TTR act confirm=1.1
CCOc1ccc2nc(SCc3cccc(C)c3)nc(C)c2c1,0.8,
NC1=NC[C@H](c2ccccc2)N1CC1CCCCC1,15.0*,HuH7 TTR inh=-2.7;TTR act confirm=-0.8
Cc1nc(SCC(=O)NC(C)(C)C)c2c(-c3cccs3)csc2n1,13.6*,HuH7 TTR inh=-16.2;TTR act confirm=-0.1
COc1cc2oc(=O)cc(CN3CCCCCCC3)c2cc1Cl,1.0,
Cc1ccc(F)cc1NC(=O)c1cccc2nccnc12,-2.0,
CC(C)(C)OC(=O)CNC(=O)c1nc[nH]c1C(=O)N1CCN(c2ccccc2)CC1,3.1,
COc1cccc(C2CC(=O)Nc3n[nH]c(-c4ccccc4)c32)c1OC (configuration not stated),0.6,
CC(C)Cn1c(=O)cc(N2CCN(c3cccc(C(F)(F)F)c3)CC2)[nH]c1=O,2.3,
O=C(O)c1ccc(Cn2cnc3c(=O)[nH]cnc32)cc1,0.3,
SMILES,TTR transcr act,others
COc1ccc(-n2cc(COC(=O)NCCc3ccccc3)nn2)cc1,11.0*,HuH7 TTR inh=-7.8;TTR act confirm=-0.5
Cc1ccc(S(=O)(=O)N2c3ccccc3C[C@H]2CCC(=O)c2ccccc2)cc1,-2.1,
O=C(Cc1ccc(Nc2nc3ccc(Br)cc3[nH]2)cc1)NCCc1cccs1,-4.6,
CN1CCN(Cc2cccc(Oc3ccccc3)c2)CC1,18.0*,HuH7 TTR inh=-3.9;TTR act confirm=-0.7
O=C(Nc1ccccc1N1CCCCC1)c1cnccn1,2.0,
O=C(NC(CC1CCCCC1)C(=O)O)c1ccccc1 (configuration not stated),15.4*,HuH7 TTR inh=-7.1;TTR act confirm=-0.1
OC(CNCCc1ccc(C(F)(F)F)cc1)COC(c1ccccc1)c1ccccc1 (configuration not stated),-1.5,
Nc1cc(C(=O)N2CCN(c3cccc(Cl)c3)CC2)ccc1N1CC2CC(C1)c1cccc(=O)n1C2 (configuration not stated),-2.0,
CCCCC(c1nnnn1C1CCCC1)N1CCN(C2CCCC2)CC1 (configuration not stated),17.0*,HuH7 TTR inh=-15.3;TTR act confirm=-0.2
CCS(=O)(=O)C(=C1Nc2ccccc2N1)S(=O)(=O)CC,21.3*,HuH7 TTR inh=-13.1;TTR act confirm=1.7
COC1=Nc2ccccc2/C=C\c2ccccc21,1.3,
Cc1cccn2cc(-c3ccc(S(=O)(=O)N4CCOCC4)cc3)nc12,0.0,
CC(Cc1ccccc1)NC(=O)CCNNC(=O)c1ccncc1 (configuration not stated),0.1,
Cc1c(Cl)cccc1N=C1NC(=O)CS1,1.2,
Cc1cccc(N2CCN(S(=O)(=O)c3ccc4c(c3)CC(=O)N4C)CC2)c1C,14.0*,HuH7 TTR inh=-11.3;TTR act confirm=-0.7
COC(=O)c1ccc(CN(c2ccc(C(=O)O)c(O)c2)S(=O)(=O)c2ccc(Cl)c([N+](=O)[O-])c2)cc1,0.0,
CC(C)OC(=O)CSc1nc2ncc(Cl)cc2[nH]1,0.4,
Cc1cccc(C)c1NC(=O)C1(C)CCC(=O)N1CCCn1ccnc1 (configuration not stated),0.4,
Cc1onc(-c2ccccc2)c1C(=O)Nc1cccc(S(=O)(=O)N2CCCCC2)c1,1.1,
O=C(COC(=O)c1ccc(Cl)nc1)Nc1cc(S(=O)(=O)N2CCCCC2)ccc1Cl,-0.8,
CCCc1cc(=O)[nH]c(SCC(=O)NC2CCCCC2)n1,-0.2,
CCC(NC(=O)CCC(=O)N1CCN(S(=O)(=O)c2ccc(C)cc2)CC1)c1ccc(C)cc1 (configuration not stated),-1.2,
C[C@@H]1CN([C@H](C)CO)C(=O)c2cc(NC(=O)Cc3cn(C)c4ccccc34)ccc2O[C@H]1CN(C)C(=O)Nc1ccc2c(c1)OCO2,-3.9,
COc1ccc(NC(=O)CN2C(=O)NC(C)(c3ccc4c(c3)OCCO4)C2=O)cc1S(N)(=O)=O (configuration not stated),2.0,
CCC(C)(C)n1nnnc1C(c1ccc(C)cc1)N1CCCC1 (configuration not stated),18.1*,HuH7 TTR inh=-7.4;TTR act confirm=1.1
SMILES,TTR transcr act,others
CCN(c1ccccc1)c1nc(Cl)nc2c1cnn2C,-2.3,
COc1ccc2c(c1)[C@@]1(NCCc3c1[nH]c1ccc(OC)cc31)C(=O)N2,0.6,
COc1ccc(SCCc2nnc(-c3ccccc3)o2)cc1,-0.8,
CCCOc1ccc(C(=O)Nc2ccc(N3CCN(C(=O)c4ccco4)CC3)cc2)cc1,3.1,
Cc1ccccc1Nc1nc(-c2ccccc2)c(C(=O)Nc2cccnc2)s1,13.5*,HuH7 TTR inh=-13.4;TTR act confirm=-0.8
Cc1ccc2nc(SCC(=O)c3ccc(Cl)cc3)nc(=O)n2c1,1.6,
CCC(C)C(CO)NCCCn1ccc(NC(=O)OCc2ccccc2)nc1=O (configuration not stated),-0.7,
COc1cccc(NC(=O)Cn2nnc(C(=O)NCc3cccs3)c2N)c1,-2.1,
CCOC(=O)C(C(=O)OCC)N(C#N)c1nc(OC)nc(N(C)C)n1,2.5,
O=C(Nc1cccc(C(F)(F)F)c1)c1csc([C@H]2C[C@H](O)[C@@H](CO)O2)n1,0.2,
CCC(c1nc2ccccc2[nH]1)N(C(=O)Cc1cc(OC)cc(OC)c1)c1ccc(N2CCOCC2)cc1 (configuration not stated),2.0,
CCCNC(=O)COCc1cc(-c2ccc3c(c2)OCO3)on1,-0.3,
O=C(NCCOc1ccccc1)c1cccc(S(=O)(=O)N2CCN(Cc3ccccc3)CC2)c1,-1.1,
Cc1ccc(CC(=O)NC2CCCc3ccccc32)cc1C (configuration not stated),-0.9,
